# Assays:
# Assay in all cases: SPOT peptide array binding signal intensity (averaged, normalized) (arbitrary units (background-subtracted, floor 0; scale differs between SH3 domains)); higher = stronger binding of the SH3 domain to the peptide
# [1] = target: AgAbp1
# Summary of the method: (§1)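 GST-fused SH3 domains, from four yeast species, were produced in E. coli BL21(DE3) and captured on glutathione Sepharose. Membranes of cellulose carrying synthetic 15-mer peptides, in which cysteines had been replaced by serines, were exposed to each domain at 10 μg/ml overnight at 4°C in TBS-based blocking buffer. After anti-GST antibody, an HRP anti-mouse secondary and luminol, spots were imaged and quantified using Genespotter. Binding signal is normalized and background-subtracted spot intensity, averaged over replicates, in arbitrary units that differ between domains.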
# [2] = target: AgBbc1
# Summary of the method: as §1
# [3] = target: AgBem1-D1
# Summary of the method: as §1
# [4] = target: AgBzz1-D1
# Summary of the method: as §1
# [5] = target: AgBzz1-D2
# Summary of the method: as §1
# [6] = target: AgCyk3
# Summary of the method: as §1
# [7] = target: AgFus1
# Summary of the method: as §1
# [8] = target: AgHof1
# Summary of the method: as §1
# [9] = target: AgHse1
# Summary of the method: as §1
# [10] = target: AgLsb1
# Summary of the method: as §1
# [11] = target: AgLsb4
# Summary of the method: as §1
# [12] = target: AgMyo5
# Summary of the method: as §1
# [13] = target: AgNbp2
# Summary of the method: as §1
# [14] = target: AgRvs167
# Summary of the method: as §1
# [15] = target: AgSho1
# Summary of the method: as §1
# [16] = target: AgSla1-D1-D2
# Summary of the method: as §1
# [17] = target: AgSla1-D3
# Summary of the method: as §1
# [18] = target: CaAbp1-D1
# Summary of the method: as §1
# [19] = target: CaAbp1-D2
# Summary of the method: as §1
# [20] = target: CaBbc1
# Summary of the method: as §1
# [21] = target: CaBem1-D1
# Summary of the method: as §1
# [22] = target: CaBzz1-D1
# Summary of the method: as §1
# [23] = target: CaBzz1-D2
# Summary of the method: as §1
# [24] = target: CaCyk3
# Summary of the method: as §1
# [25] = target: CaFus1
# Summary of the method: as §1
# [26] = target: CaHof1
# Summary of the method: as §1
# [27] = target: CaHse1
# Summary of the method: as §1
# [28] = target: CaLsb1
# Summary of the method: as §1
# [29] = target: CaLsb4
# Summary of the method: as §1
# [30] = target: CaMyo5
# Summary of the method: as §1
# [31] = target: CaNbp2
# Summary of the method: as §1
# [32] = target: CaRvs167
# Summary of the method: as §1
# [33] = target: CaRvs167-3
# Summary of the method: as §1
# [34] = target: CaSho1
# Summary of the method: as §1
# [35] = target: CaSla1-D1-D2
# Summary of the method: as §1
# [36] = target: CaSla1-D3
# Summary of the method: as §1
# [37] = target: ScAbp1
# Summary of the method: as §1
# [38] = target: ScBbc1
# Summary of the method: as §1
# [39] = target: ScBem1-D1
# Summary of the method: as §1
# [40] = target: ScBzz1-D1
# Summary of the method: as §1
# [41] = target: ScBzz1-D2
# Summary of the method: as §1
# [42] = target: ScCyk3
# Summary of the method: as §1
# [43] = target: ScFus1
# Summary of the method: as §1
# [44] = target: ScHof1
# Summary of the method: as §1
# [45] = target: ScHse1
# Summary of the method: as §1
# [46] = target: ScLsb1
# Summary of the method: as §1
# [47] = target: ScLsb2
# Summary of the method: as §1
# [48] = target: ScLsb3
# Summary of the method: as §1
# [49] = target: ScLsb4
# Summary of the method: as §1
# [50] = target: ScMyo3
# Summary of the method: as §1
# [51] = target: ScMyo5
# Summary of the method: as §1
# [52] = target: ScNbp2
# Summary of the method: as §1
# [53] = target: ScPex13
# Summary of the method: as §1
# [54] = target: ScRvs167
# Summary of the method: as §1
# [55] = target: ScSho1
# Summary of the method: as §1
# [56] = target: ScSla1-D1-D2
# Summary of the method: as §1
# [57] = target: ScSla1-D3
# Summary of the method: as §1
# [58] = target: SpAbp1-D1
# Summary of the method: as §1
# [59] = target: SpBbc1
# Summary of the method: as §1
# [60] = target: SpBzz1-D1
# Summary of the method: as §1
# [61] = target: SpBzz1-D2
# Summary of the method: as §1
# [62] = target: SpCyk3
# Summary of the method: as §1
# [63] = target: SpHof1
# Summary of the method: as §1
# [64] = target: SpHof1-2
# Summary of the method: as §1
# [65] = target: SpHof1-3
# Summary of the method: as §1
# [66] = target: SpHse1
# Summary of the method: as §1
# [67] = target: SpLsb1
# Summary of the method: as §1
# [68] = target: SpLsb4
# Summary of the method: as §1
# [69] = target: SpMyo1
# Summary of the method: as §1
# [70] = target: SpNbp2
# Summary of the method: as §1
# [71] = target: SpPex13
# Summary of the method: as §1
# [72] = target: SpRvs167
# Summary of the method: as §1
# [73] = target: SpSla1-D1-D2
# Summary of the method: as §1
# [74] = target: SpSla1-D3
# Summary of the method: as §1
binder,measurement,setting,value
RRARRQMGIPTISQV,SPOT peptide array binding signal intensity,[1],125
same,SPOT peptide array binding signal intensity,[2],71.8
same,SPOT peptide array binding signal intensity,[3],252
same,SPOT peptide array binding signal intensity,[4],41
same,SPOT peptide array binding signal intensity,[5],35
same,SPOT peptide array binding signal intensity,[6],5
same,SPOT peptide array binding signal intensity,[7],716
same,SPOT peptide array binding signal intensity,[8],83.8
same,SPOT peptide array binding signal intensity,[9],854
same,SPOT peptide array binding signal intensity,[10],9.75
same,SPOT peptide array binding signal intensity,[11],138
same,SPOT peptide array binding signal intensity,[12],5
same,SPOT peptide array binding signal intensity,[13],724
same,SPOT peptide array binding signal intensity,[14],10.7
same,SPOT peptide array binding signal intensity,[15],287
same,SPOT peptide array binding signal intensity,[16],99.5
same,SPOT peptide array binding signal intensity,[17],14.5
same,SPOT peptide array binding signal intensity,[18],514
same,SPOT peptide array binding signal intensity,[19],941
same,SPOT peptide array binding signal intensity,[20],197
same,SPOT peptide array binding signal intensity,[21],299
same,SPOT peptide array binding signal intensity,[22],98.5
same,SPOT peptide array binding signal intensity,[23],115
same,SPOT peptide array binding signal intensity,[24],25.5
same,SPOT peptide array binding signal intensity,[25],657
same,SPOT peptide array binding signal intensity,[26],≤ 0
same,SPOT peptide array binding signal intensity,[27],278
same,SPOT peptide array binding signal intensity,[28],2.25
same,SPOT peptide array binding signal intensity,[29],806
same,SPOT peptide array binding signal intensity,[30],12.5
same,SPOT peptide array binding signal intensity,[31],1560
same,SPOT peptide array binding signal intensity,[32],58
same,SPOT peptide array binding signal intensity,[33],89.8
same,SPOT peptide array binding signal intensity,[34],758
same,SPOT peptide array binding signal intensity,[35],385
same,SPOT peptide array binding signal intensity,[36],104
same,SPOT peptide array binding signal intensity,[37],152
same,SPOT peptide array binding signal intensity,[38],35.5
same,SPOT peptide array binding signal intensity,[39],100
same,SPOT peptide array binding signal intensity,[40],11.5
same,SPOT peptide array binding signal intensity,[41],54.5
same,SPOT peptide array binding signal intensity,[42],53.5
same,SPOT peptide array binding signal intensity,[43],671
same,SPOT peptide array binding signal intensity,[44],0.5
same,SPOT peptide array binding signal intensity,[45],2110
same,SPOT peptide array binding signal intensity,[46],72.5
same,SPOT peptide array binding signal intensity,[47],2
same,SPOT peptide array binding signal intensity,[48],639
same,SPOT peptide array binding signal intensity,[49],121
same,SPOT peptide array binding signal intensity,[50],2.25
same,SPOT peptide array binding signal intensity,[51],1.5
same,SPOT peptide array binding signal intensity,[52],1060
same,SPOT peptide array binding signal intensity,[53],96.9
same,SPOT peptide array binding signal intensity,[54],95
same,SPOT peptide array binding signal intensity,[55],978
same,SPOT peptide array binding signal intensity,[56],484
same,SPOT peptide array binding signal intensity,[57],308
same,SPOT peptide array binding signal intensity,[58],416
same,SPOT peptide array binding signal intensity,[59],12.2
same,SPOT peptide array binding signal intensity,[60],143
same,SPOT peptide array binding signal intensity,[61],4.25
same,SPOT peptide array binding signal intensity,[62],3.5
same,SPOT peptide array binding signal intensity,[63],188
same,SPOT peptide array binding signal intensity,[64],71
same,SPOT peptide array binding signal intensity,[65],435
same,SPOT peptide array binding signal intensity,[66],1100
same,SPOT peptide array binding signal intensity,[67],7.5
same,SPOT peptide array binding signal intensity,[68],642
same,SPOT peptide array binding signal intensity,[69],13.5
same,SPOT peptide array binding signal intensity,[70],1480
same,SPOT peptide array binding signal intensity,[71],86
same,SPOT peptide array binding signal intensity,[72],50.2
same,SPOT peptide array binding signal intensity,[73],24.2
same,SPOT peptide array binding signal intensity,[74],131
NPNRRAPRRPLSTQH,SPOT peptide array binding signal intensity,[31],4120
same,SPOT peptide array binding signal intensity,[32],19
same,SPOT peptide array binding signal intensity,[33],66
same,SPOT peptide array binding signal intensity,[34],562
same,SPOT peptide array binding signal intensity,[35],622
same,SPOT peptide array binding signal intensity,[36],12.2
same,SPOT peptide array binding signal intensity,[37],154
same,SPOT peptide array binding signal intensity,[38],185
same,SPOT peptide array binding signal intensity,[39],28.5
same,SPOT peptide array binding signal intensity,[40],30.5
same,SPOT peptide array binding signal intensity,[41],8
same,SPOT peptide array binding signal intensity,[42],109
same,SPOT peptide array binding signal intensity,[43],402
same,SPOT peptide array binding signal intensity,[44],1.25
same,SPOT peptide array binding signal intensity,[45],2480
same,SPOT peptide array binding signal intensity,[46],65
same,SPOT peptide array binding signal intensity,[47],12
same,SPOT peptide array binding signal intensity,[48],1470
same,SPOT peptide array binding signal intensity,[49],35
same,SPOT peptide array binding signal intensity,[50],20
same,SPOT peptide array binding signal intensity,[51],8.75
same,SPOT peptide array binding signal intensity,[52],4200
same,SPOT peptide array binding signal intensity,[53],23.5
same,SPOT peptide array binding signal intensity,[54],46.5
same,SPOT peptide array binding signal intensity,[55],984
same,SPOT peptide array binding signal intensity,[56],1340
same,SPOT peptide array binding signal intensity,[57],7
same,SPOT peptide array binding signal intensity,[58],313
same,SPOT peptide array binding signal intensity,[59],50.5
same,SPOT peptide array binding signal intensity,[60],352
same,SPOT peptide array binding signal intensity,[61],32.2
same,SPOT peptide array binding signal intensity,[62],1
same,SPOT peptide array binding signal intensity,[63],342
same,SPOT peptide array binding signal intensity,[64],8.5
same,SPOT peptide array binding signal intensity,[65],166
same,SPOT peptide array binding signal intensity,[66],1390
same,SPOT peptide array binding signal intensity,[67],11
same,SPOT peptide array binding signal intensity,[68],906
same,SPOT peptide array binding signal intensity,[69],84.5
same,SPOT peptide array binding signal intensity,[70],498
same,SPOT peptide array binding signal intensity,[71],48.5
same,SPOT peptide array binding signal intensity,[72],17
same,SPOT peptide array binding signal intensity,[73],1
same,SPOT peptide array binding signal intensity,[74],32
